# Legend:
# Assay in all cases: SPOT peptide array binding signal intensity (averaged, normalized) (arbitrary units (background-subtracted, floor 0; scale differs between SH3 domains)); higher = stronger binding of the SH3 domain to the peptide
# CaNbp2 = target: CaNbp2
# Outline: (§1)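 GST-fused SH3 domains from four yeast species were expressed in E. coli BL21(DE3), purified on glutathione Sepharose and incubated at 10 μg/ml overnight at 4°C in TBS-based blocking buffer on cellulose membranes carrying synthetic 15-mer peptides, with cysteines replaced by serines. Bound protein was detected with anti-GST antibody, an HRP anti-mouse secondary and luminol, then imaged and quantified with Genespotter. Binding signal is the normalized, background-subtracted spot intensity averaged over replicates, in arbitrary units that differ between domains.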
# CaRvs167 = target: CaRvs167
# Outline: as §1
# CaRvs167-3 = target: CaRvs167-3
# Outline: as §1
# CaSho1 = target: CaSho1
# Outline: as §1
# CaSla1-D1-D2 = target: CaSla1-D1-D2
# Outline: as §1
# CaSla1-D3 = target: CaSla1-D3
# Outline: as §1
# ScAbp1 = target: ScAbp1
# Outline: as §1
# ScBbc1 = target: ScBbc1
# Outline: as §1
# ScBem1-D1 = target: ScBem1-D1
# Outline: as §1
# ScBzz1-D1 = target: ScBzz1-D1
# Outline: as §1
# ScBzz1-D2 = target: ScBzz1-D2
# Outline: as §1
# ScCyk3 = target: ScCyk3
# Outline: as §1
# ScFus1 = target: ScFus1
# Outline: as §1
# ScHof1 = target: ScHof1
# Outline: as §1
# ScHse1 = target: ScHse1
# Outline: as §1
# ScLsb1 = target: ScLsb1
# Outline: as §1
# ScLsb2 = target: ScLsb2
# Outline: as §1
# ScLsb3 = target: ScLsb3
# Outline: as §1
# ScLsb4 = target: ScLsb4
# Outline: as §1
# ScMyo3 = target: ScMyo3
# Outline: as §1
# ScMyo5 = target: ScMyo5
# Outline: as §1
# ScNbp2 = target: ScNbp2
# Outline: as §1
# ScPex13 = target: ScPex13
# Outline: as §1
# ScRvs167 = target: ScRvs167
# Outline: as §1
# ScSho1 = target: ScSho1
# Outline: as §1
# ScSla1-D1-D2 = target: ScSla1-D1-D2
# Outline: as §1
# ScSla1-D3 = target: ScSla1-D3
# Outline: as §1
# SpAbp1-D1 = target: SpAbp1-D1
# Outline: as §1
# SpBbc1 = target: SpBbc1
# Outline: as §1
# SpBzz1-D1 = target: SpBzz1-D1
# Outline: as §1
# SpBzz1-D2 = target: SpBzz1-D2
# Outline: as §1
# SpCyk3 = target: SpCyk3
# Outline: as §1
# SpHof1 = target: SpHof1
# Outline: as §1
# SpHof1-2 = target: SpHof1-2
# Outline: as §1
# SpHof1-3 = target: SpHof1-3
# Outline: as §1
# SpHse1 = target: SpHse1
# Outline: as §1
# SpLsb1 = target: SpLsb1
# Outline: as §1
# SpLsb4 = target: SpLsb4
# Outline: as §1
# SpMyo1 = target: SpMyo1
# Outline: as §1
# SpNbp2 = target: SpNbp2
# Outline: as §1
# SpPex13 = target: SpPex13
# Outline: as §1
# SpRvs167 = target: SpRvs167
# Outline: as §1
# SpSla1-D1-D2 = target: SpSla1-D1-D2
# Outline: as §1
# SpSla1-D3 = target: SpSla1-D3
# Outline: as §1
# AgAbp1 = target: AgAbp1
# Outline: as §1
# AgBbc1 = target: AgBbc1
# Outline: as §1
# AgBem1-D1 = target: AgBem1-D1
# Outline: as §1
# AgBzz1-D1 = target: AgBzz1-D1
# Outline: as §1
# AgBzz1-D2 = target: AgBzz1-D2
# Outline: as §1
# AgCyk3 = target: AgCyk3
# Outline: as §1
# AgFus1 = target: AgFus1
# Outline: as §1
# AgHof1 = target: AgHof1
# Outline: as §1
# AgHse1 = target: AgHse1
# Outline: as §1
# AgLsb1 = target: AgLsb1
# Outline: as §1
# AgLsb4 = target: AgLsb4
# Outline: as §1
# AgMyo5 = target: AgMyo5
# Outline: as §1
# AgNbp2 = target: AgNbp2
# Outline: as §1
# AgRvs167 = target: AgRvs167
# Outline: as §1
# AgSho1 = target: AgSho1
# Outline: as §1
# AgSla1-D1-D2 = target: AgSla1-D1-D2
# Outline: as §1
# AgSla1-D3 = target: AgSla1-D3
# Outline: as §1
# CaAbp1-D1 = target: CaAbp1-D1
# Outline: as §1
# CaAbp1-D2 = target: CaAbp1-D2
# Outline: as §1
# CaBbc1 = target: CaBbc1
# Outline: as §1
# CaBem1-D1 = target: CaBem1-D1
# Outline: as §1
# CaBzz1-D1 = target: CaBzz1-D1
# Outline: as §1
# CaBzz1-D2 = target: CaBzz1-D2
# Outline: as §1
# CaCyk3 = target: CaCyk3
# Outline: as §1
# CaFus1 = target: CaFus1
# Outline: as §1
# CaHof1 = target: CaHof1
# Outline: as §1
# CaHse1 = target: CaHse1
# Outline: as §1
# CaLsb1 = target: CaLsb1
# Outline: as §1
# CaLsb4 = target: CaLsb4
# Outline: as §1
# CaMyo5 = target: CaMyo5
# Outline: as §1
binder,measurement,setting,value
QPQRTAPKPPISAPR,SPOT peptide array binding signal intensity,CaNbp2,1340
same,SPOT peptide array binding signal intensity,CaRvs167,≤ 0
same,SPOT peptide array binding signal intensity,CaRvs167-3,1
same,SPOT peptide array binding signal intensity,CaSho1,14
same,SPOT peptide array binding signal intensity,CaSla1-D1-D2,291
same,SPOT peptide array binding signal intensity,CaSla1-D3,0.5
same,SPOT peptide array binding signal intensity,ScAbp1,8
same,SPOT peptide array binding signal intensity,ScBbc1,268
same,SPOT peptide array binding signal intensity,ScBem1-D1,≤ 0
same,SPOT peptide array binding signal intensity,ScBzz1-D1,4
same,SPOT peptide array binding signal intensity,ScBzz1-D2,15.5
same,SPOT peptide array binding signal intensity,ScCyk3,≤ 0
same,SPOT peptide array binding signal intensity,ScFus1,≤ 0
same,SPOT peptide array binding signal intensity,ScHof1,≤ 0
same,SPOT peptide array binding signal intensity,ScHse1,≤ 0
same,SPOT peptide array binding signal intensity,ScLsb1,≤ 0
same,SPOT peptide array binding signal intensity,ScLsb2,≤ 0
same,SPOT peptide array binding signal intensity,ScLsb3,58
same,SPOT peptide array binding signal intensity,ScLsb4,≤ 0
same,SPOT peptide array binding signal intensity,ScMyo3,699
same,SPOT peptide array binding signal intensity,ScMyo5,613
same,SPOT peptide array binding signal intensity,ScNbp2,2700
same,SPOT peptide array binding signal intensity,ScPex13,131
same,SPOT peptide array binding signal intensity,ScRvs167,≤ 0
same,SPOT peptide array binding signal intensity,ScSho1,6
same,SPOT peptide array binding signal intensity,ScSla1-D1-D2,1730
same,SPOT peptide array binding signal intensity,ScSla1-D3,25.5
same,SPOT peptide array binding signal intensity,SpAbp1-D1,2.5
same,SPOT peptide array binding signal intensity,SpBbc1,10
same,SPOT peptide array binding signal intensity,SpBzz1-D1,260
same,SPOT peptide array binding signal intensity,SpBzz1-D2,14.5
same,SPOT peptide array binding signal intensity,SpCyk3,0.5
same,SPOT peptide array binding signal intensity,SpHof1,≤ 0
same,SPOT peptide array binding signal intensity,SpHof1-2,7.5
same,SPOT peptide array binding signal intensity,SpHof1-3,≤ 0
same,SPOT peptide array binding signal intensity,SpHse1,≤ 0
same,SPOT peptide array binding signal intensity,SpLsb1,≤ 0
same,SPOT peptide array binding signal intensity,SpLsb4,27.5
same,SPOT peptide array binding signal intensity,SpMyo1,2550
same,SPOT peptide array binding signal intensity,SpNbp2,22.5
same,SPOT peptide array binding signal intensity,SpPex13,1
same,SPOT peptide array binding signal intensity,SpRvs167,2.33
same,SPOT peptide array binding signal intensity,SpSla1-D1-D2,≤ 0
same,SPOT peptide array binding signal intensity,SpSla1-D3,≤ 0
FFRRSELYLPNSSKA,SPOT peptide array binding signal intensity,AgAbp1,2
same,SPOT peptide array binding signal intensity,AgBbc1,3.75
same,SPOT peptide array binding signal intensity,AgBem1-D1,31.5
same,SPOT peptide array binding signal intensity,AgBzz1-D1,26.5
same,SPOT peptide array binding signal intensity,AgBzz1-D2,22.5
same,SPOT peptide array binding signal intensity,AgCyk3,≤ 0
same,SPOT peptide array binding signal intensity,AgFus1,162
same,SPOT peptide array binding signal intensity,AgHof1,25
same,SPOT peptide array binding signal intensity,AgHse1,1000
same,SPOT peptide array binding signal intensity,AgLsb1,1.75
same,SPOT peptide array binding signal intensity,AgLsb4,47.5
same,SPOT peptide array binding signal intensity,AgMyo5,7.25
same,SPOT peptide array binding signal intensity,AgNbp2,11
same,SPOT peptide array binding signal intensity,AgRvs167,1.67
same,SPOT peptide array binding signal intensity,AgSho1,25
same,SPOT peptide array binding signal intensity,AgSla1-D1-D2,122
same,SPOT peptide array binding signal intensity,AgSla1-D3,5.5
same,SPOT peptide array binding signal intensity,CaAbp1-D1,70
same,SPOT peptide array binding signal intensity,CaAbp1-D2,51.5
same,SPOT peptide array binding signal intensity,CaBbc1,0.25
same,SPOT peptide array binding signal intensity,CaBem1-D1,9
same,SPOT peptide array binding signal intensity,CaBzz1-D1,95
same,SPOT peptide array binding signal intensity,CaBzz1-D2,32.2
same,SPOT peptide array binding signal intensity,CaCyk3,≤ 0
same,SPOT peptide array binding signal intensity,CaFus1,624
same,SPOT peptide array binding signal intensity,CaHof1,≤ 0
same,SPOT peptide array binding signal intensity,CaHse1,3
same,SPOT peptide array binding signal intensity,CaLsb1,0.5
same,SPOT peptide array binding signal intensity,CaLsb4,13
same,SPOT peptide array binding signal intensity,CaMyo5,14.2
same,SPOT peptide array binding signal intensity,CaNbp2,89
same,SPOT peptide array binding signal intensity,CaRvs167,4.5
same,SPOT peptide array binding signal intensity,CaRvs167-3,16.2
same,SPOT peptide array binding signal intensity,CaSho1,318
same,SPOT peptide array binding signal intensity,CaSla1-D1-D2,≤ 0
same,SPOT peptide array binding signal intensity,CaSla1-D3,≤ 0
same,SPOT peptide array binding signal intensity,ScAbp1,47
same,SPOT peptide array binding signal intensity,ScBbc1,≤ 0
same,SPOT peptide array binding signal intensity,ScBem1-D1,18
same,SPOT peptide array binding signal intensity,ScBzz1-D1,11
same,SPOT peptide array binding signal intensity,ScBzz1-D2,20
same,SPOT peptide array binding signal intensity,ScCyk3,24
same,SPOT peptide array binding signal intensity,ScFus1,206
same,SPOT peptide array binding signal intensity,ScHof1,1
same,SPOT peptide array binding signal intensity,ScHse1,1290
same,SPOT peptide array binding signal intensity,ScLsb1,6.25
same,SPOT peptide array binding signal intensity,ScLsb2,2
same,SPOT peptide array binding signal intensity,ScLsb3,34.5
same,SPOT peptide array binding signal intensity,ScLsb4,8
same,SPOT peptide array binding signal intensity,ScMyo3,3.5
same,SPOT peptide array binding signal intensity,ScMyo5,8.5
same,SPOT peptide array binding signal intensity,ScNbp2,42.5
same,SPOT peptide array binding signal intensity,ScPex13,≤ 0
same,SPOT peptide array binding signal intensity,ScRvs167,3.17
same,SPOT peptide array binding signal intensity,ScSho1,201
same,SPOT peptide array binding signal intensity,ScSla1-D1-D2,12
same,SPOT peptide array binding signal intensity,ScSla1-D3,0.5
same,SPOT peptide array binding signal intensity,SpAbp1-D1,45
same,SPOT peptide array binding signal intensity,SpBbc1,≤ 0
same,SPOT peptide array binding signal intensity,SpBzz1-D1,111
same,SPOT peptide array binding signal intensity,SpBzz1-D2,≤ 0
same,SPOT peptide array binding signal intensity,SpCyk3,≤ 0
same,SPOT peptide array binding signal intensity,SpHof1,65.2
same,SPOT peptide array binding signal intensity,SpHof1-2,6.75
same,SPOT peptide array binding signal intensity,SpHof1-3,455
same,SPOT peptide array binding signal intensity,SpHse1,552
same,SPOT peptide array binding signal intensity,SpLsb1,0.75
same,SPOT peptide array binding signal intensity,SpLsb4,7
same,SPOT peptide array binding signal intensity,SpMyo1,9
same,SPOT peptide array binding signal intensity,SpNbp2,3
same,SPOT peptide array binding signal intensity,SpPex13,10
same,SPOT peptide array binding signal intensity,SpRvs167,6.67
same,SPOT peptide array binding signal intensity,SpSla1-D1-D2,≤ 0
same,SPOT peptide array binding signal intensity,SpSla1-D3,35
